This passage reports outcome and AC50 results from PubChem BioAssay (EPA / NIEHS).

A word on the AC50: it is the concentration giving half of the maximal activity seen.

Test [1] is described as follows: CCTE_Deisenroth_5AR_NBTE_acceptor: CCTE's 5alpha-reductase NanoBRET Target Engagement Assay - Autofluorescence Screen, Deisenroth Lab (AID 2284321; active = hit-call score of the fitted dose curve at least 0.9, where 1 is the maximum; inactive = score below 0.9;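 note: compound fluorescence in the acceptor channel under 460 nm excitation flags autofluorescence artifacts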). The settings on record: actives raise or lower the signal. A digest of the protocol: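 Using three independent plate-reader runs, nominal 100 uM chemicals were checked for intrinsic fluorescence (ex 460 nm). DMSO defined the baseline for bidirectional fitting.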
(Bioluminescence resonance energy transfer reports proximity on the nanometre scale.)

For the next test, the system named is SRD5A2 (gene 6716). Put plainly: CCTE_Deisenroth_5AR_NBTE_ratio: CCTE's 5alpha-reductase NanoBRET Target Engagement Assay - Ratio, Deisenroth Lab (AID 2284322; active = hit-call score of the fitted dose curve at least 0.9, where 1 is the maximum; inactive = score below 0.9). The note with it: actives raise or lower the signal. In outline: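 Reverse-transfect HEK293T with pNLF1-C-SRD5A2, express 20 h. Pre-incubate cells with chemical 3 h (8-point series, 10 nM - 29.9 uM, duplicate). Add testosterone tracer, 2 h more. Add substrate/inhibitor, read donor and acceptor emission.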

Test [2] in a line: IUF_NPC1_cytotoxicity_72hr: Cytotoxicity Assessment at 72 hours in the Leibniz Research Institute for Environmental Medicine (IUF) Neural Progenitor Cell Proliferation Assay (NPC1) (AID 2284332).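 Note: rising LDH signal means more cytotoxicity.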 A digest of the protocol:
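hNPC spheres (fetal brain, gestational week 16-19) grown under proliferative EGF/FGF conditions, pH 7.2-7.6, were treated continuously for 72 h. Cytotoxicity came from LDH-coupled resazurin fluorescence in each well's supernatant.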

Test [3] can be described thus: CCTE_Mundy_HCI_iCellGluta_NOG_NeuronCount: CCTE's Neurite Outgrowth Assay in iCellGluta cells for Neuron Count, Mundy Lab (AID 2284340).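 Note: cells fixed about 48 h after compound addition.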 A digest of the protocol: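 Neuron count read by automated high-content imaging of Hoechst 33342 and betaIII-tubulin/Alexa Fluor-488 labelling in human iPSC glutamatergic neurons. Activity fitted relative to DMSO.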
A short description of test [4]: CCTE_Mundy_HCI_iCellGluta_NOG_NeuriteCount: CCTE's Neurite Outgrowth Assay in iCellGluta cells for Neurite Count, Mundy Lab (AID 2284342).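 Note: chemical exposure about 48 hours starting 2 hours after plating.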
A short description of test [5]: CCTE_Deisenroth_H295R-HTRF_384WELL_ESTRADIOL: CCTE's H295R-HTRF Assay Evaluation of Estradiol Concentration, Deisenroth Lab (AID 2284361; active = hit-call score of the fitted dose curve at least 0.9, where 1 is the maximum; inactive = score below 0.9). The note with it: actives raise or lower the signal. In outline:
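H295R cells exposed 48 h to chemicals at 0.001 - 100 uM final (nine points, triplicate); estradiol in conditioned medium measured by HTRF immunoassay, fitted bidirectionally versus DMSO. Viability by CellTiter-Glo on same plates.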

Test [6] can be described thus: CCTE_Deisenroth_H295R-HTRF_384WELL_TESTOSTERONE: CCTE's H295R-HTRF Assay Evaluation of Testosterone Concentration, Deisenroth Lab (AID 2284373; active = hit-call score of the fitted dose curve at least 0.9, where 1 is the maximum; inactive = score below 0.9). The note with it: actives raise or lower the signal. In outline:
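Secreted testosterone was quantified by HTRF immunoassay of medium from human adrenocortical H295R cells after 48 h chemical exposure at 0.001–100 uM final. Gain or loss was fitted against DMSO. ATP-based viability was read on matched wells, five experimental replicates.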
A general note: Time-resolved FRET reads energy transfer from a long-lived donor to a nearby acceptor.

Test [7] is described as follows: CCTE_Deisenroth_H295R-HTRF_384WELL_CTOX: Cytotoxicity Assessment in CCTE's H295R-HTRF Assay, Deisenroth Lab (AID 2284380). In outline:
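H295R adrenocortical carcinoma cells plated 24 h, then exposed 48 h to nine-point series 0.001–100 uM final, triplicate, n=5. ATP measured by CellTiter-Glo 2.0 luminescence on same plates after medium collection; loss versus DMSO.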

The test system of a further test is SERPINA7 (gene 6906). Put plainly: CCTE_GLTED_hTBG: CCTE's human Thyroxine-binding Globulin (TBG) Inhibition Assay, Great Lakes Toxicology and Ecology Division (GLTED) Lab (AID 2284343).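 Note: active chemicals lower fluorescence versus DMSO baseline by displacing probe.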 In outline:
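Measures how far test chemicals displace ANSA bound to purified human TBG. The read-out is fluorescence at 380 nm excitation and 475 nm emission, taken after 2 h of incubation.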

Test [8] is described as follows: TAMU_PeakParms_SingleDonor1434_Asystole: Texas A&M University (TAMU) 1.5-hr Human Induced Pluripotent Stem Cell (iPSC)-derived Cardiomyocytes Calcium (Ca+2) Flux Assay for Cardiotoxicity: Asystole (quiescence of beating) (AID 2284328). In outline:
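Human iPSC-derived cardiomyocytes (donor 1434) were exposed to 0.2, 1, 10 and 100 uM compound in 0.5% DMSO for 90 min at 37C. Ca2+-dye fluorescence gave average peak frequency; POD is EC95, a 95% beat-rate drop versus DMSO.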

Test [9] can be described thus: VALA_TUBHUV_Antagonist_TubuleLength: VALA Sciences human Umbilical Vein Endothelial Tubule Formation (TUBHUV) Antagonism Assay (AID 2284325). In outline:
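HUVEC–HDF co-culture (1:3) pre-grown 3 days with 10 ng/ml VEGF, then 3 days with compound plus VEGF. Fixed, nuclear and CD31 stained; total tubule length by imaging versus 0.1% DMSO; suramin 100 uM positive control.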

Test [10] is described as follows: VALA_TUBIPS_Antagonist_CellCount: Viability Assessment in the VALA Sciences human iPS-derived Endothelial Tubule Formation (TUBIPS) Antagonism Assay (AID 2284335).
A short description of test [11]: VALA_TUBIPS_Agonist_CellCount: Viability Assessment in the VALA Sciences human iPS-derived Endothelial Tubule Formation (TUBIPS) Agonism Assay (AID 2284338).

Records with an inconclusive call do not appear. The source made the active and inactive calls. Rule for the calls, unless noted: active = hit-call score of the fitted dose curve at least 0.9, where 1 is the maximum; inconclusive = response in the unintended direction; inactive = score below 0.9.

As for `O=[N+]([O-])/N=C1\NCCN1Cc1ccc(Cl)nc1`, the outcome (in test [1]; in the test on SRD5A2 (gene 6716); in test [2]; in [3]; in [4]) was inactive.
As for `CNC(=O)CSP(=S)(OC)OC`, the result in [2], in test [3], in test [4], in [5], in test [6] and in test [7] was inactive.
As for `COP(=S)(OC)Oc1ccc(SC)c(C)c1`, the AC50 in the test on SERPINA7 (gene 6906) is 12 µM (active).
Same read-out and setting: under `O=C(O)CCCOc1ccc(Cl)cc1Cl` stands 20.7 µM (active); under `C[C@H]1[C@H](c2ccc(Cl)cc2)SC(=O)N1C(=O)NC1CCCCC1`, 2.63 µM (active).
Turning to `CN1CSC(=S)N(C)C1`, in test [8], the outcome was inactive.
On to `CC(C)(C)C(O)C(Oc1ccc(Cl)cc1)n1cncn1` (configuration not stated), for which the call in test [5], in [6] and in [7] was inactive.
For the compound `CC1(c2ccc(Oc3ccccc3)cc2)OC(=O)N(Nc2ccccc2)C1=O` (configuration not stated), the compound was classed as inactive in [1], in test [2] and in test [4]. Further, the AC50 with SRD5A2 (gene 6716) is 9.91 µM (active); in [3], 50 µM (active).
With `CC[C@H](C)[C@H]1O[C@]2(C=C[C@@H]1C)C[C@@H]1C[C@@H](C/C=C(\C)[C@@H](O[C@H]3C[C@H](OC)[C@@H](O[C@H]4C[C@H](OC)[C@@H](O)[C@H](C)O4)[C@H](C)O3)[C@@H](C)/C=C/C=C3\CO[C@@H]4[C@H](O)C(C)=C[C@@H](C(=O)O1)[C@]34O)O2` (tested in a mixture with another compound), the compound was called inactive in test [2]. Further, the figures for the AC50 in test [3] and in [4] were 3.77 µM (active) and 3.36 µM (active), respectively.
For `CCC(C)(C)C(=O)OC1=C(c2ccc(Cl)cc2Cl)C(=O)OC12CCCCC2`, the outcome in [2], in test [3] and in test [4] was inactive.
Regarding `COP(=O)(OC)OC=C(Cl)Cl`, the outcome in test [2] and in test [3] was inactive. Also, in test [4], the AC50 is 49 µM (active).
As to `CCOCN(C(=O)CCl)c1c(C)cccc1CC`, the result in [8] was inactive.
Take `C#CCN1C(=O)COc2cc(F)c(N3C(=O)C4=C(CCCC4)C3=O)cc21`: the AC50 with SERPINA7 (gene 6906) was 8.38 µM (active).
As for `Oc1cc(Cl)ccc1Oc1ccc(Cl)cc1Cl`, the outcome in test [9] was inactive. The AC50 in test [10] is 0.00562 µM (active); in test [11], 7.53 µM (active); in the test with SERPINA7 (gene 6906) it was 0.154 µM (active).
Turning to `Oc1ccc(Cl)cc1Cc1ccccc1`, in the test with SERPINA7 (gene 6906), the AC50 was 1.07 µM (active).
In the case of `CCCN(CCOc1c(Cl)cc(Cl)cc1Cl)C(=O)n1ccnc1`, the outcome (in test [1]; in the test on SRD5A2 (gene 6716); in test [7]) was inactive. The results for the AC50 in test [5] and in [6] were 0.00173 µM (active) and 0.322 µM (active), respectively.
For `O=C1c2ccccc2C(=O)N1SC(Cl)(Cl)Cl`, the call (in [1]; in the test with SRD5A2 (gene 6716)) was inactive.
With `CC(C)(C)C(O)/C(=C\c1ccc(Cl)cc1Cl)n1cncn1` (configuration not stated), the concentration at half-maximal activity (AC50) in the test on SERPINA7 (gene 6906) is 30.8 µM (active).
As to `CCN(CC)C(=O)SCc1ccc(Cl)cc1`, in the test on SERPINA7 (gene 6906), the AC50 is 22.4 µM (active).
Turning to `ClC1C(Cl)C(Cl)C(Cl)C(Cl)C1Cl` (configuration not stated), the call (in test [1]; with SRD5A2 (gene 6716); in test [8]) was inactive.
As for `Clc1ccccc1-c1nnc(-c2ccccc2Cl)nn1`, the concentration at half-maximal activity (AC50) with SERPINA7 (gene 6906) is 0.23 µM (active).
